What all share (type): functional
For assay [1], the target named is Solute carrier family 2, facilitated glucose transporter member 1 (Homo sapiens) (UniProt P11166). Nature of the assay: ST_JUDE_LEISH: Cytotoxicity at 2uM final concentration against transgenic Leishmania Mexicana promastigotes LmGLUT1 that are glucose transport deficient and complemented with the human glucose transporter GLUT1. Activity is measured by DNA content using SYBR green in vitro.

The target of assay [2] is Hexose transporter 1 (Plasmodium falciparum) (UniProt O97467). Nature of the assay: ST_JUDE_LEISH: Cytotoxicity at 2uM final concentration against transgenic Leishmania Mexicana promastigotes LmPfHT that are glucose transport deficient and complemented with the Plasmodium falciparum hexose transporter. Activity is measured by DNA content using SYBR green in vitro.
Assay [3] has as its target Glucose transporter (Leishmania mexicana) (UniProt O61059). Nature of the assay: ST_JUDE_LEISH: Cytotoxicity at 2uM final concentration against transgenic Leishmania Mexicana promastigotes LmGT2 that are glucose transport deficient and complemented with the L. Mexicana glucose transporter 2. Activity is measured by DNA content using SYBR green in vitro.

By inhibition is commonly meant the relative decrease from the control value, in per cent.

Sequence of Solute carrier family 2, facilitated glucose transporter member 1 (Homo sapiens) (P11166 whole entry): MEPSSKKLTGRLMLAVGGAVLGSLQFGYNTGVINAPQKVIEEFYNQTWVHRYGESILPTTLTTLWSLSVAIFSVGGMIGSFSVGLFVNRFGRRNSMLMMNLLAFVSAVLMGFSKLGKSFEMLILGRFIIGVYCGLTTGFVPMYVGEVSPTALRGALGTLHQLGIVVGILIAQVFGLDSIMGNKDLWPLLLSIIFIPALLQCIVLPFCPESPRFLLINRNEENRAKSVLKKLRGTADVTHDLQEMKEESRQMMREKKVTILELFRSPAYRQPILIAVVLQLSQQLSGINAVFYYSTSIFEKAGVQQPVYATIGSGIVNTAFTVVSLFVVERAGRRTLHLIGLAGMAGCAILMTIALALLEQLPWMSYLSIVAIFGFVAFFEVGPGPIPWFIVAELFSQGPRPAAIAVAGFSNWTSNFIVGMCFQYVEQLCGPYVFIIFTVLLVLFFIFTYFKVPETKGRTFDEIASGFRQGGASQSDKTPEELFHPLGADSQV

As to `COc1ccc2c(=NN=Cc3ccc(F)cc3)cc(C)[nH]c2c1`, the inhibition in assay [1] came to 12.2%; in assay [2], 11%; in assay [3], 11.6%.
For `O=C(/C=C/c1ccc(Cl)c(Cl)c1)NC1CCC(CN2CCC(Cc3c[nH]c4ccccc34)CC2)CC1` (stereo not drawn) the same measures were 2.9%, 3.43% and 3.79%.
Consider `C[C@@H](CNc1ccnc(Nc2ccc3[nH]c(=O)[nH]c3c2)n1)c1ccccc1`, for which the inhibition in assay [1] was -3.02%; in assay [2], -0.02%; in assay [3], -0.41%.
Consider `COc1cc(Nc2nccc(N3CCC(NS(=O)(=O)c4ccc(NC(C)=O)cc4)CC3)n2)cc(OC)c1OC`, for which the inhibition is -1.13% in assay [1], -0.44% in assay [2] and -0.12% in assay [3].
Take `CCC(CC(C)C(=O)O)=C(c1ccccc1)c1ccccc1` (stereo not drawn): the inhibition is -0.78% in assay [1], -0.86% in assay [2] and 0.2% in assay [3].
As for `CN(C)C(CNC(=O)c1cc(-c2ccncc2)c(-c2ccc(Cl)c(O)c2)o1)c1ccccc1` (stereo not drawn), the inhibition in assay [1] was determined as 1.95%; in assay [2] it was 1.6%; in assay [3], 8.87%.
On the same counts, the results for `COc1ccc(-c2cnc(N)c(-c3nc4cc(Br)ccc4[nH]3)c2)cc1` are 9.38%, 11.3% and 6.12%.
For `N=C(N)CCN(Cc1ccc(Cl)cc1)c1ccc(Cl)cc1` the same measures were 0.7%, 0.7% and 0.65%.
For `CCN1CCC(N(Cc2ccc(-c3ccc(C(F)(F)F)cc3)cc2)C(=O)Cn2c(SCc3ccc(F)cc3)nc(=O)c3c2CCC3)CC1` the same measures were -0.04%, -0.63% and -2.05%.
As for `CNCCNCc1cccc(-c2cccc(-c3nc4cc(F)ccc4[nH]3)c2)c1`, the inhibition in assay [1] stood at 10.2%; in assay [2], 7.92%; in assay [3] it was 7.49%.
On the same counts, the results for `CCCCCCOc1ccc2ccccc2c1CNCCCCCCNCc1c(OCCCCCC)ccc2ccccc12` are 16.8%, 21.5% and 7.86%.
For `CC(NC(=O)c1ccc(O)c(-c2ccc(Cl)c(Cl)c2)c1)C(=O)NCCN1CCCCC1` (stereo not drawn) the same measures were -0.39%, 1.71% and 0.47%.
Consider `Cc1cccc2nc(-c3cccc(-c4ccc(NC(=O)COC(C)C)cc4)c3)[nH]c12`, for which the inhibition in assay [1] is -3.18%; in assay [2] it was 0.45%; in assay [3], -2.12%.
For `O=C(NCc1cccs1)[C@H](Cc1ccccc1)Nc1ccnc(NCCc2ccc(F)cc2)n1` the same measures were 11.2%, 9.62% and 9.52%.
`CC(C)NCC(=O)Nc1cccc(C(=O)Nc2cccc(C(F)(F)F)c2)c1`: the inhibition in assay [1] is 4.13%; in assay [2] it was 2.76%; in assay [3], -1.8%.
For `COc1ccccc1CCNC(=O)c1cnc(N2CCN(c3ccncc3)CC2)c(Cl)c1` the same measures were 74.5%, 83.8% and 82.9%.
Turning to `CN(C)C(=O)CN1CCN(c2ncnc(N3CCc4c([nH]c5ccccc45)[C@@H]3c3ccc4c(c3)CCO4)n2)CC1`, the inhibition in assay [1] was 4.28%; in assay [2] it was 1.61%; in assay [3], -0.47%.
On to `Cc1cc(N2CCN(C)CC2)nc2ccc(NC(=O)Cc3cccc(C(F)(F)F)c3)cc12`, for which the inhibition in assay [1] was 2.34%; in assay [2], 1.8%; in assay [3], 5.56%.
As to `C=CCOc1cccc2c1CCN(CCN1CCC(NC(=O)c3ccc(-c4ccc(Cl)cc4)cc3)CC1)C2`, the inhibition in assay [1] turned out to be 17.2%; in assay [2], 11.3%; in assay [3], 9.23%.
On the same counts, the results for `Cc1cc(NCCCCCCNc2cc(C)nc3c(C)cccc23)c2cccc(C)c2n1` are 3.76%, 7.91% and 0.85%.
On the same counts, the results for `CC(C)(C)c1ccc(-c2csc(NC(=O)CC(c3ccccc3)c3ccccc3)n2)cc1` are 1.4%, 1.95% and 2.07%.
As for `CC(=O)Nc1ccc(OCCN(Cc2ccccc2C(F)(F)F)c2ccc(C#N)c(C(F)(F)F)c2)c(Cl)c1`, the inhibition was determined as 2.42% in assay [1], 2.13% in assay [2] and 2.83% in assay [3].
On the same counts, the results for `CCOc1ccc(C=CC(=O)Nc2ccc3nc(N4CCOCC4)cc(C)c3c2)cc1OC` are 10.1%, 9.63% and 4.75%.
For `CC(Nc1nncc(-c2cccc(F)c2)n1)c1ccc(F)cc1` (stereo not drawn) the same measures were 11.7%, 9.2% and 10.7%.
In the case of `Cn1c(N)cc(-c2ccc(Br)cc2)c2c(=O)nc(N)nc1-2`, the inhibition worked out at 6.75% in assay [1], 4.96% in assay [2] and 5.76% in assay [3].
In the case of `O=C(c1ccc(-c2cccc(-c3nc4cc(F)ccc4[nH]3)c2)cc1)N1CCCCC1CN1CCC(O)C1` (stereo not drawn), the inhibition stood at 4.71% in assay [1], 4.55% in assay [2] and 3.96% in assay [3].
Consider `O=C(NCCN1CCC(NC(=O)c2ccc(-c3ccccn3)s2)CC1)c1ccc(Cl)c(Cl)c1`, for which the inhibition in assay [1] worked out at 3.53%; in assay [2], 4.02%; in assay [3], 4.43%.
Consider `CCOc1cc(C)ccc1C1CCN(CCCCNC(=O)c2cnc(-c3ccc(C(F)(F)F)cc3)[nH]2)CC1`, for which the inhibition in assay [1] was -1.9%; in assay [2] it was 2.12%; in assay [3], -0.53%.
On the same counts, the results for `Cc1cc(NC(=O)c2ccsc2)ccc1OC1CCN(Cc2ccc(F)cc2)CC1` are -0.33%, 2.48% and 1.6%.
For `CCOC(=O)C1=C(C)NC2=C(C(=O)CCC2)C1c1cn(Cc2ccc(Cl)cc2Cl)nc1-c1ccccc1` (stereo not drawn) the same measures were 2.11%, -1.29% and 1.62%.
On to `N=c1n(Cc2ccc(Cl)cc2)c2ccccc2n1CC(O)c1ccc(Cl)c(Cl)c1` (stereo not drawn), for which the inhibition was 0.04% in assay [1], 1.87% in assay [2] and -1.55% in assay [3].
In the case of `CC(C)CNCc1cccc(-c2ccccc2CNC2CCN(Cc3ccccc3)CC2)c1`, the results for the inhibition in assay [1], in assay [2] and in assay [3] were 5.47%, 4.95% and 7.56%, respectively.
On the same counts, the results for `O=C(N[C@@H](Cc1ccccc1)C(=O)NCc1cccc2ccccc12)c1ccc(O)c(-c2ccc(Cl)c(Cl)c2)c1` are 0.35%, 2.09% and 0.79%.
On the same counts, the results for `CS(=O)(=O)N(CC(O)Cn1c2ccc(Cl)cc2c2cc(Cl)ccc21)c1ccccc1` (stereo not drawn) are 0.79%, 1.45% and 2.64%.
Consider `COc1cccc2cc(C(=O)N[C@@H](CC(C)C)C(=O)N[C@H](C=NNC(=O)OC(C)(C)C)CC(C)C)oc12`, for which the inhibition in assay [1] came to 2.6%; in assay [2], 1.47%; in assay [3], 0.48%.
On the same counts, the results for `Cc1ccc2c(=O)cc(CCc3cccc(F)c3F)n(CC(=O)N(Cc3ccc(-c4ccc(C(F)(F)F)cc4)cc3)C3CCN(C(C)C)CC3)c2n1` are -2.51%, -0.71% and -1.8%.
